Assay results as given in PubChem BioAssay (Tox21).
Records with an inconclusive call do not appear. Where a call stands in place of a potency, no number is given. Values without a mark were called inactive. Calls of active or inactive are those of the source. Calls come from the whole dose curve.

biological target: Beta-2 adrenergic receptor (Homo sapiens) (UniProt P07550); assay: Adrenergic beta2 receptor (ADRB2) small molecule antagonists, cell-based qHTS assay (AID 1963592); settings: CHO-ADRB2 cells, isoproterenol-stimulated cAMP HTRF ratio, 0.5 h; series mostly up to 92.4 µM; note: nearly all actives have a fitted effect of over 50% in size
Sequence (P07550 whole entry, looked up): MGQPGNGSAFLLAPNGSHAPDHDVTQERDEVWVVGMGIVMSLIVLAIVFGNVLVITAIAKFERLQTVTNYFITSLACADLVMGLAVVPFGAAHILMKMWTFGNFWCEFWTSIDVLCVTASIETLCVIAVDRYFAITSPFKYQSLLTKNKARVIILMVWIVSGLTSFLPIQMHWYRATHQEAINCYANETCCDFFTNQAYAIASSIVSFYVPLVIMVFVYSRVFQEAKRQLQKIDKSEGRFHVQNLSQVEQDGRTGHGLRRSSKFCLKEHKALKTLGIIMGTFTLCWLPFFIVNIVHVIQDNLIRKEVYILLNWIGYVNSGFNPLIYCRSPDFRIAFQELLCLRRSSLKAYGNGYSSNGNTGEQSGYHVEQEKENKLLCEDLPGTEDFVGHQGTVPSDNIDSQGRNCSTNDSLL
Excerpt: U.S. Tox21 Program National Center for Advancing Translational Sciences [NCATS] Division of Preclinical Innovation [DPI] U.S. Environmental Protection Agency [EPA] National Institutes of Environmental Health Sciences [NIEHS] National Toxicology Program [NTP] U.S. Food and Drug Administration [FDA] Tox21 Assay Overview: Beta adrenergic receptors (Beta-ARs) belong to the G-protein coupled receptor (GPCR) superfamily, includes three subtypes - beta1, beta2, and beta3. Beta1-AR is the predominant receptor subtype expressed in the heart, and beta2-AR is expressed in the kidney, lung, blood vessel and in the heart, and beta3 is found in the adipocytes. Beta1 and 2 ARs couple to Gs protein and elevate cyclic adenosine mono phosphate (cAMP), which activates protein kinase A and leads to the downstream signaling responsible for the physiological actions. Beta-AR agonists or antagonists are the most prescribed therapeutic agents for heart failure and asthma, and these were one of the first target receptors for the rational drug design. Tox21 10K compound library was screened using the cAMP-Gs dynamic assay (Cisbio Bioassays, Shelton, CT) to identify agonists/antagonists of the Gs-coupled human adrenergic, beta2 receptor (ADRB2) in the CHO-ADRB2 cell line (Codex BioSolutions, Inc. Gaithersburg, MD), which stably over-expresses ADRB2. The principle of cAMP-Gs dynamic assay is based on HTRF technology, which facilitates the fluorescence resonance energy transfer (FRET) between donor Europium cryptate and acceptor d2-labeled cAMP. The cAMP generated within cells competes with the red acceptor, d2-labled cAMP, for binding to the monoclonal anti-cAMP-cryptate (Europium donor). An increase in intracellular cAMP leads to the disruption of FRET signal, and the signal is inversely proportional to the cAMP concentration. Propranolol HCl (Sigma-Aldrich, St. Louis, MO) was used as a positive control in the screening.
Tox21 Assay Protocol Summary: CHO-ADRB2 cells were dispensed at 1,000/well in 4uL assay medium into white/solid 1536-well plates (Greiner Bio-One North America Inc., Monroe, NC) using a Multidrop Combi dispenser (ThermoFisher Scientific, Waltham, MA). The assay plates were incubated at 37C and 5% CO2 for an overnight (18-20hr). Then positive control and test compounds dissolved in DMSO were transferred to the assay plates at 23nL using a Pintool station (Wako, San Diego, CA). Following the compound and positive control transfer, 1uL agonist-stimulation mix containing 1nM Isoproterenol HCl, 100uM IBMX and 25uM Ro-20-1724 was added to each well of the assay plates using BioRAPTR Flying Reagent Dispenser (FRD, Beckman Coulter, Brea, CA). The assay plates were incubated at room temperature for 0.5hr. Then 2.5ul each d2-labled cAMP and anti-cAMP-cryptate solutions were added separately to each well of the assay plates using an FRD and the assay plates were incubated at room temperature for 1hr. The fluorescence signal was measured at two different wavelengths (665nm and 615nm) using an Envision plate reader (Perkin Elmer, Shelton, CT). Data were expressed as the ratio of 665 nm/615 nm.
Potency is the fitted concentration of half-maximal effect.

SMILES	Potency	activity change, negative = inhibition
ClC1=C(Cl)[C@]2(Cl)[C@H]3[C@H]([C@@H]4C=C[C@H]3C4)[C@@]1(Cl)C2(Cl)Cl	inactive	–
CCC1(CC)C(=O)N=C(O)NC1=O	inactive	–
CC(CCc1ccccc1)NC(C)C(O)c1ccc(O)cc1 (stereo not given)	inactive	–
CC[C@H]1C[C@H]2[C@@H]3CCC4=CC(=O)CC[C@@H]4[C@H]3CC[C@]2(C)[C@H]1O	inactive	–
CCc1cc2c(s1)-n1c(C)nnc1CN=C2c1ccccc1Cl	inactive	–
O=C1C(=O)c2cccc3cccc1c23	inactive	–
O=C(C(Cl)(Cl)Cl)C(Cl)(Cl)Cl	inactive	–
CCN[C@@H](C)Cc1ccccc1	inactive	–
Clc1ccc2ccccc2c1	inactive	–
Cc1cc(C)c(C(=O)P(=O)(C(=O)c2c(C)cc(C)cc2C)c2ccccc2)c(C)c1	inactive	–
Fc1cccc(Cl)c1CCl	inactive	–
O=C1CCCCC1Cl (stereo not given)	inactive	–
Oc1c(Cl)cc(Cl)cc1Cl	inactive	–
CCC#N	inactive	–
CC(O)CCl (stereo not given)	inactive	–
CCC1(C2=NCCN2)Cc2ccccc2O1 (stereo not given)	inactive	–
CCOC(=O)COc1cc(-c2nn(C)c(OC(F)F)c2Cl)c(F)cc1Cl	inactive	–
CC(C)C(Nc1ccc(C(F)(F)F)cc1Cl)C(=O)OC(C#N)c1cccc(Oc2ccccc2)c1 (stereo not given)	inactive	–
ClC(Br)Br	inactive	–
S=C(SSC(=S)N1CCCCC1)N1CCCCC1	inactive	–

SMILES	Potency	activity change, negative = inhibition
Cc1cc(C2CC2)nc(Nc2ccccc2)n1	54.5 µM (active)	–
COc1ccc(OC)c(CC(C)N)c1 (stereo not given)	65.6 µM (active)	–
CCOC(=O)C1(c2ccccc2)CCN(CCc2ccc(N)cc2)CC1	inactive	–
COc1cccc2c1cc([N+](=O)[O-])c1c(C(=O)O)cc3c(c12)OCO3	inactive	–
Cn1c(CCCC(=O)O)nc2cc(N(CCCl)CCCl)ccc21	inactive	–
CCc1ccc(C2CCNCC2)cc1	inactive	–
Cc1cccc2sc3nncn3c12	inactive	–
O=C=Nc1ccc(Cl)cc1	inactive	–
CCCCN(N=O)C(=N)N[N+](=O)[O-]	inactive	–
Oc1cccc(-c2ccccc2)c1	inactive	–
CC(Cl)C(C)Cl (stereo not given)	inactive	–
O=[N+]([O-])c1cc(C(F)(F)F)c(Cl)c([N+](=O)[O-])c1Cl	inactive	–
O=C1C(Cl)C(CCl)CN1c1cccc(C(F)(F)F)c1 (stereo not given)	inactive	–
NCCCNCCCN	inactive	–
O=c1[nH]oc2c1CCNC2	inactive	–
N#Cc1c(Cl)cccc1Cl	inactive	–
O=C1OC(c2ccc(O)c(S(=O)(=O)O)c2)(c2ccc(O)c(S(=O)(=O)O)c2)c2c(Br)c(Br)c(Br)c(Br)c21	inactive	–
CCS(=O)(=O)c1cccnc1S(=O)(=O)NC(=O)Nc1nc(OC)cc(OC)n1	inactive	–
Nc1c(Br)cc(Br)c2c1C(=O)c1ccccc1C2=O	–	17.4% [at 19 µM]
CC(Cc1ccccc1)N(C)Cc1ccco1 (stereo not given)	inactive	–
